# System: VDR:RXRa (NR concentration 270 nM, RXRa partner concentration 90 nM)
# Experiment: PBM binding z-score (relative to random genomic background probes); higher = stronger binding; sequences stand for … in GC…GCGATTGACAGCGTAGAATGAAGG
# Procedure: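 Protein-binding microarray (Agilent 4x180K custom design, double-stranded 60-nt probes: 5' GC cap, 34-nt variable region, 24-nt constant primer region; full probe sequence given). Purified or IVT nuclear receptor:RXRα heterodimers (3:1 NR:RXRα, mostly 270:90 nM) or homodimers were incubated for 1 h in PBS with 2% milk and no ligand, then detected with Alexa488 antibodies. Fluorescence from o1-orientation probes (~5 replicates averaged) was converted to z-scores against 500 random hg19 background probes. Variable regions are seed direct-repeat (DR0–DR5) sites, all their single-nucleotide variants and half-site ablations.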
row,Sequence,PBM binding z-score
1,GCTTACGGGTCAAAGGTTATAGCTTGAATAGAAT,5.25
2,ATCGAAAGGACGAAGGTGAGTATACCCACCCGAA,-0.276
3,TCTTGTAGATCATCAGGTTAAGAAAGCTGGCCAA,0.814
4,CGTCCAAGGTCACTGCTAGGTCAGTGAAAGCATT,5.09
5,TCATATATGTAAATGCTAGGTGAAAGTCCGATCT,0.934
6,CCGATTGGGGCAAGGTTACCATAACGCACAGCCA,0.0829
7,ACTAGCAGGCCAAGGGCCACTCAAGATTAGTCCG,-0.798
8,ACAGACAGGTGAGTGAAGGTAACTCCGCTGGACG,-0.433
9,TCATATAGGTAAACAGGTGAAAGTGCGTAAGTTA,1.29
10,GGAACGAGGGCAAAGTTGATATCATCTGTCGACG,1.34
11,TTACCAAGGAGAGCTGAGGTCGTTGATCCAACTC,1.15
12,GCGACTGGGGCAAAGCAGGTTACGATAAGGTTGG,0.0646
13,TAACCTAGGTCATGCGGGCCAGTATAGTGTCGGC,3.55
14,CCTCGGAGGACAACAGGAGGTCAGAGCAGCCAGA,1.94
15,ATACCAAGGTGCTCGTGAGGTCGTTGATACTAAC,2.34
16,TCTTGTAGATCAAGCAGGTTAAGCAAGCCTGAGT,0.328
17,AATAGCAGGCCAAGTTTGGGTCACTCAAACAAAG,0.703
18,CCTACTGGTCCAAAGGTCATTGATTCCAATGCTC,4.83
19,AGAACGAGGGCCATGAGTTGATAGCACGGGTGGC,0.196
20,CAAACTAGGTGACGAAAGGTCAAAGTCGAATGAC,5.16

row,Sequence,PBM binding z-score
1,AGAACGAGGGCAATGAGTTGACAGCACGGGTGGC,5.03
2,TCTATTAGTTGATTAGGGCAAACGAAACAGCGGA,0.637
3,ATCTCTAGGTAAAGATAGATCAGTGAATGCAAAT,0.00458
4,CAAACTACGTCACAGAGGTCAAAGTCCGTGCGTA,5.85
5,CAAACTAGGTCACAGAGGTCAAAGCCCGTGCGTA,7.81
6,GCTTGTAGATCAAGGTTAAGAAGGACTAAGCTAA,0.438
7,ACAGACAGGAGATGAAGGTAACTCAGGCTATCAT,0.143
8,CGTCCATGGTCATAGGAGGTCAGTGAAGACAGAT,2.94
9,TCGAGTACGTTAGGGGCATTCAGAATGGCGTCGA,2.6
10,CCTTACGTGTCAAGGTTATAGCACGGGTGGTACG,0.738
11,TCTTGTAGATCAATAGAGGATAAGAAAGTGCGCT,0.432
12,CGTCCAAGGTCAATGGTCAGTGAAGAGATGACGG,3.55
13,CCTAGTTGGTCAAAGTCACACACGCTATAGGTAC,0.996
14,CAGCCCAGGTCAGGGCCAGTATAGGAGGAACGTT,0.803
15,GCAATTAGTTGAAAGGGCAACCGAATGATTCTCG,0.238
16,TCAGTCAGGTGAAGGTAACTCAGGTACGCAGTCG,0.652
17,ACTAGTTGGTCAGCCGAGGTCACACACAATTCGG,4.66
18,TCGAGTAGGTTAGACGGGGCATTCAGCCAACATA,1.29
19,GATAAAGGGTCAAGGCCAGAGTACGCGTATTGAT,4.56
20,TAGCCTAGGTCATGCGCCAGTATACCACGCGAAC,2.01
